Laboratory results taken from PubChem BioAssay (Tox21).
Results filed as inconclusive are left out. Unmarked numbers belong to inactive results. Calls of active or inactive are those of the source. Calls come from the whole dose curve.

What follows are molecules tested against D(2) dopamine receptor (Homo sapiens) (UniProt P14416) (assay: Dopamine D2 receptor (DRD2) small molecule agonists, cell-based qHTS assay (AID 1963594; note: nearly all actives have a fitted effect of over 35% in size)). Details: HEK293-DRD2 cAMP HTRF, agonist mode, 30 min; series mostly up to 92.4 µM; activation: at the top concentration.
D(2) dopamine receptor (Homo sapiens), sequence (P14416 whole entry, looked up): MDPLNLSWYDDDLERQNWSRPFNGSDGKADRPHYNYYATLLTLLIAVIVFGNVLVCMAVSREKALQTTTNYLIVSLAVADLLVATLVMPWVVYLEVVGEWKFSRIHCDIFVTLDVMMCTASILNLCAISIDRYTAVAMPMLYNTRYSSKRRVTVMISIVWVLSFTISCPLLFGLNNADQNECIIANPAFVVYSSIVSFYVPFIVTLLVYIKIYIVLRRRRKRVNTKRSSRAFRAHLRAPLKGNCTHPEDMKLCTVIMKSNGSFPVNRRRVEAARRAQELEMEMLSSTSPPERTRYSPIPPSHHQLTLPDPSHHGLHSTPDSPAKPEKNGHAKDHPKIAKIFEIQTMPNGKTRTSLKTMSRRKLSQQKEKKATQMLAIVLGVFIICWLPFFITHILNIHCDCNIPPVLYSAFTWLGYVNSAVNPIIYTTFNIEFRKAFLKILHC
Description: National Center for Advancing Translational Sciences [NCATS]
Division of Preclinical Innovation [DPI]
U.S. Environmental Protection Agency [EPA]
National Institutes of Environmental Health Sciences [NIEHS]
National Toxicology Program [NTP]
U.S. Food and Drug Administration [FDA]
DRD2 is the D2 subtype of the dopamine receptor, which is coupled to Gi subtype of G protein-coupled receptor. This G protein-coupled receptor inhibits adenylyl cyclase activity. The DRD2-HEK293 cell line stably expressing D2 dopamine receptor can be used for screening agonists and antagonists of interactions between D2 and its ligands. The Hek293-DRD2 cAMP assay is based on HTRF technology. It measures changes of cAMP accumulation in response to Gi coupled GPCR activation or inhibition.
Tox21 Assay Protocol Summary:
DRD2-Hek293 cells were dispensed at 600 cells/3uL/well in 1536-well white plates using a Multidrop Dispenser. After the assay plates were incubated at a 37 C/5% CO2 incubator for 24 h, 1 uL of Ro20-1724 at final concentration of 0.1 mM was transferred to the assay plate by a Flying Reagent Dispenser. Following Ro20-1724 addition, 23 nL of compound dissolved in DMSO, positive controls or DMSO only was added to the assay plates via Wako pintool station. The assay plates were incubated at room temperature for 10 min. Next, 1 uL of NKH477 at 200nM was added into the plates. After the assay plates were incubated at room temperature for an additional 30 min, 2.5 ul/well of cAMP-d2 and 2.5 ul/well of anti-cAMP-cryptate were added respectively into the assay plates using a Flying Reagent Dispenser. The plates were incubated at room temperature for 1 h. The fluorescence intensity in the plates was measured at 340 nm excitation and 665 & 620 nm emission by an Envision plate reader.
% is set by controls: 0 for no effect and ±100 for the full control effect.

Structure (SMILES)	activation	Potency
CCCCC(O)/C=C(C)/C=C/C=C/C(=O)N1CCCC1=O (stereo not given)	-9.71% [at 42.5 µM]	–
CC[C@H]1CN2CCc3cc(OC)c(OC)cc3[C@@H]2C[C@@H]1C[C@H]1NCCc2cc(OC)c(OC)cc21	–	inactive
O=C(CCN1CCN(CCO)CC1)N1c2ccccc2Sc2ccc(C(F)(F)F)cc21	2.46% [at 42.5 µM]	–
CC1=NN(c2ccc(S(=O)(=O)O)cc2)C(=O)C1	0.81%	–
COC(OC)OC	3.2%	–
O=c1[nH]c(=O)c2ccccc2o1	-14.5% [at 42.5 µM]	–
CC1=C(O)C(=O)C(C)O1 (stereo not given)	1%	–
Nc1nc(N)nc(-c2ccccc2)n1	1.38%	–
CC1CC(=O)CC(C)(C)C1 (stereo not given)	0.277%	–
CCCCCCCC(=O)N(C)C	-1.2%	–
CC(C)CC(C)O (stereo not given)	–	inactive
COc1ccc(-c2coc3cc(O)cc(O)c3c2=O)cc1	–	inactive
CCc1cccc(CC)c1NC(=O)C(=O)O	5.04%	–
NC(=O)c1cccc([N+](=O)[O-])c1	-2.75%	–
O=C(c1ccc(Cl)cc1)c1ccc(Cl)cc1	2.22%	–
COc1nc(N)nc2nc[nH]c12	-0.762%	–
O=c1[nH][nH]c(=O)c2cc([N+](=O)[O-])ccc12	-3.35%	–
O=C(O)C(=O)Nc1cccc(-c2nn[nH]n2)c1	-3.99% [at 42.5 µM]	–
C=C[C@H]1CN2CC[C@H]1C[C@@H]2[C@@H](O)c1ccnc2ccc(OC)cc12	–	inactive
CC1=CCC(=O)O1	-1.59%	–

Structure (SMILES)	activation	Potency
Cc1cccc(N(C)C)c1	-1.78%	–
CCCCCCCC(=O)OCCCCCC	-3.23%	–
CCCCCCCC/C=C\CCCCCCCC(N)=O	-0.0318%	–
CCOCCOCCOCC	-0.2%	–
CCOC(=O)CC(C(C)=O)C(C)=O	-3.77%	–
CCOC(=O)n1ccn(C)c1=S	–	inactive
CCCCCCCCCCCCCCCC	-3.06%	–
FC(F)(F)c1ccccc1Cl	1.45%	–
Cc1cnccn1	-3.55%	–
CO[Si](CCCOCC1CO1)(OC)OC (stereo not given)	–	inactive
CCNc1cc(O)ccc1C	-1.58%	–
CC(C)Oc1ccc2c(=O)c(-c3ccccc3)coc2c1	–	inactive
C=CCOC(=O)CCCCCC	2.8%	–
CCCCN=C(N)N=C(N)N	6.7% [at 42.5 µM]	–
CCCC(C)C(O)CC (stereo not given)	-9.28%	–
c1ccc2nccnc2c1	3.56%	–
C1=C\CC/C=C\CC/C=C\CC/1	9.43%	–
Clc1ccc2c(Cl)ccnc2c1	-0.165%	–
Oc1ccc(C(c2ccc(O)cc2)C(Cl)(Cl)Cl)cc1	–	inactive
CCCCC(CC)COP(=O)(O)OCC(CC)CCCC (stereo not given)	–	inactive
